# Hits are enriched below; roughly 15% of the tested compounds scored in any of these assays.
# TDP1 cell noCPT – qHTS for Inhibitors of human tyrosyl-DNA phosphodiesterase 1 (TDP1): qHTS in cells in absence of CPT; DT40 Tdp1-/- hTDP1 cells, no CPT, ATP luminescence, 48 h; AID 686978, 2013; Potency, µM (highest dose often 46.2 µM), for inactives: at the top dose activity change, negative = growth inhibition, usual class: inhibitors; hit rate 15% among 420,000; further: nearly all actives have a fitted effect of over 55% in size
#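 DT40 Tdp1-/-;hTDP1 cells, no CPT (DMSO vehicle only), 400 cells/well; compounds pin-transferred; ≥48 hr, 37 °C; CellTiter-Glo 30 min RT dark, luminescence read.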
# VP16 counter – counter-screen for ROR gamma inhibitors: Gal4-VP16 reporter; Potency, µM (doses to about 53.6 µM), for inactives: at the highest dose activity, negative = inhibition, hits mostly inhibitors; Drosophila S2 Gal4-VP16 UAS-luciferase, luminescence, 20 h; hit rate 3.5% among 310,000;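 further: Gal4-VP16 expression switched on by copper sulfate through the metallothionein promoter; nearly all actives have a fitted effect of over 50% in size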
# ALOX12 inh – blocks human arachidonate 12S-lipoxygenase; Potency, µM (highest dose often 108 µM), for the others: top-dose activity change, negative = inhibition, actives largely listed as inhibitors; purified 12hLO, xylenol orange hydroperoxide absorbance; hit rate 1.1% among 580,000; AID 1671190
# Target sequence (P18054 whole entry, looked up): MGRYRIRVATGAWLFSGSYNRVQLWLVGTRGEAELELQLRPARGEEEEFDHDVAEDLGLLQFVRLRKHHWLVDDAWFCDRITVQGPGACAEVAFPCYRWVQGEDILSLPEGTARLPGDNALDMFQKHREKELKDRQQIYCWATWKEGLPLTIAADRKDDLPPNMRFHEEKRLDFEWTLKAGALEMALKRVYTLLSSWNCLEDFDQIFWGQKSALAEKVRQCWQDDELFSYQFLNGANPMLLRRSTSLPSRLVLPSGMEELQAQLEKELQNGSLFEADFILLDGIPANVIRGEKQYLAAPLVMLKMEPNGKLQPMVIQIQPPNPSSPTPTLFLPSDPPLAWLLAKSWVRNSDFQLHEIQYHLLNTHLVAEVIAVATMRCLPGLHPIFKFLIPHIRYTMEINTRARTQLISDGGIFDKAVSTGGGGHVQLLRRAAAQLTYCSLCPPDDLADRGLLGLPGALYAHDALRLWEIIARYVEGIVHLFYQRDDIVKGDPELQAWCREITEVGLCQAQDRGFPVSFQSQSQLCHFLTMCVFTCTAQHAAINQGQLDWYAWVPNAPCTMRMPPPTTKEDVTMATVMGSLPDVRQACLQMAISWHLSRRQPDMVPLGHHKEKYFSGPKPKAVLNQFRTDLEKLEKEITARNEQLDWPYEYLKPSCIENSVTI
#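 Hydroperoxide product was detected by ferrous iron/xylenol orange as the 573 to 405 nm absorbance ratio. Arachidonic acid at 40 uM (final) was turned over for 30 min at room temperature by 150 nM human 12hLO, pH 7.0 Hepes buffer, after 15 min compound preincubation.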
# TDP1 cell CPT – DT40-hTDP1 cell growth loss with CPT; AID 686979; hit rate 12% among 420,000; Potency, µM (titrated, usually from 46.2 µM), for the others: at the highest dose activity change, negative = growth inhibition, most hits filed as inhibitors; chicken DT40 Tdp1-/-;hTDP1 cells + 20 nM CPT, ATP luminescence, 48 h; further: nearly all actives have a fitted effect of over 55% in size
#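 Chicken DT40 Tdp1-/- cells stably complemented with human TDP1 were seeded at 400 cells/well in medium containing 20 nM camptothecin, exposed to pin-transferred compounds, and grown at 37 °C for at least 48 hr. Viability was read as ATP luminescence.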
# RORgamma inh – inhibitors of mouse ROR gamma transcriptional activity; P51450; Drosophila S2 Gal4-RORgamma UAS-luciferase reporter, 20 h; Potency, µM (doses to about 53.6 µM), for inactives: at the top dose activity change, negative = inhibition, usual class: inhibitors; hit rate 5.4% among 310,000; AID 2551; further: nearly all actives have a fitted effect of over 60% in size
#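 In this cell-based reporter format, copper sulfate (700 uM final) drives Gal4–ROR gamma fusion expression from a metallothionein promoter in Drosophila Schneider cells; compounds preincubated 1 hr, reporter read after 20 hr at ambient temperature.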
# ELG1 DNA repair – inhibitors of ELG1-dependent DNA repair in HEK293T cells | hit rate 2.3% among 330,000 | HEK293T ELG1-luciferase reporter, luminescence, 16 h; DNA damage induced by 5-fluorouridine | Potency, µM (highest dose often 46.1 µM), for inactives: top-dose activity change, negative = inhibition, most hits filed as inhibitors | AID 504467; further: nearly all actives have a fitted effect of over 55% in size
#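 Quantitative HTS, concentration-response format. 2,000 cells/well co-treated with 5-fluorouridine and compound, 16 hr in 5% CO2 at 37 °C; ONE-Glo luminescence read after 30 min.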
# * hit, by the source's call; i = inactive; ? = inconclusive; / = no result shown; ! = a repeat was not active; [ ] = another dose, or the depositor's remark. The call rests on the fitted dose curve; in most records, active means well fitted curve in the direction sought with a large enough effect; inconclusive means small, poorly fitted or top-dose-only effect, or another doubt; inactive means no such curve, though single readings can be large; an effect the other way counts as inactive or inconclusive. On the % scale 0 is the no-effect control and ±100 the full control effect; potency means the concentration at half of the fitted maximal effect.
SMILES,TDP1 cell noCPT,VP16 counter,ALOX12 inh,TDP1 cell CPT,RORgamma inh,ELG1 DNA repair
Cc1cnc(Nc2nc3ccccc3o2)nc1C(=O)Nc1cccc(C(F)(F)F)c1,20.6µM*,?,13.9%,23.1µM*,?,?
CC(C)Oc1ccc(-c2noc(-c3nnn4c3COC(c3ccc(F)cc3)C4)n2)cc1 (centres undefined),/,/,48.6%,/,/,/
CCOc1ccccc1/C=C/c1cc(C(=O)O)c2ccccc2n1,?,0.6%,?,-24.6%,-2.2%,?
COc1ccc(C(=O)NCc2ccc3c(c2)CCN3C(=O)c2ccc(F)cc2)cc1,20.6µM*,/,4.1%,?,/,/
Cc1ccc(C(=O)c2c3ccccc3[n+]([O-])n2CCC(N)=O)cc1,-9.0%,-1.7%,-12.1%,1.9%,21.0%,21.0%
COc1cccc(C(=O)NC(=S)NCc2ccco2)c1,-6.3%,?,?,3.9%,14.1µM*,?
CCc1ccc2nc(/N=C(\N)NC(=O)c3ccccc3N)nc(C)c2c1,/,/,52.1%,/,/,/
O=C(Nc1ccc([C@H]2OCC(=O)N(Cc3ccccc3)[C@@H]2CO)cc1)C1CCOCC1,/,/,14.9%[176 µM],/,/,/
CCOc1ccc2nc(NC(=O)CSc3ccc(Cl)cc3)sc2c1,?,?,0.0%,?,11.2µM*,2.9%
O=C(NC[C@H]1O[C@H](Cc2cc(COc3ccccc3)on2)CC[C@@H]1O)C1CCC1,/,/,9.7%[176 µM],/,/,/
CCOC(=O)C1=C(C)NC2=C(C1c1ccc([N+](=O)[O-])cc1)S(=O)(=O)c1ccccc12 (centres undefined),?,-15.6%,-9.3%,?,24.2%,10.3µM*
O=C(Nc1ccc(F)cc1)C1CCCN(c2ncnc3c2nc2n3CCCCC2)C1 (centres undefined),11.6µM*,/,?,13µM*,/,/
CC(NC(=S)Nc1ccc(Cl)cc1)C(c1ccccc1)N1CCOCC1 (centres undefined),3.4%,6.31µM*,?,?,6.31µM*,1.6%
Cc1cccc(CN2C(=O)CCSc3ccc(Cl)cc32)c1,10.3µM*,-9.0%,3.0%,?,34.7%,-2.7%
O=C(N/N=C\c1cccs1)c1sccc1-n1cccc1,-18.3%,?,18.1%,-1.2%,1.26µM*,-10.5%
O=[N+]([O-])c1ccccc1C=NNC(=S)NN=Cc1ccccc1[N+](=O)[O-],3.26µM*,/,?,6.51µM*,/,/
O=C(NCc1cccnc1)[C@@H]1C[C@@H](O)CN1C1CCN(C(=O)Cc2ccccc2)CC1,/,/,49.0%,/,/,/
COc1ccc(-c2ccc(C#N)c(SCC(=O)Nc3sc4c(c3C#N)CCC4)n2)cc1OC,14.6µM*,-6.7%,0.0%,23.1µM*,0.8%,?
S=C(Nc1ccc(Cl)cc1)N1CCN(Cc2ccccc2)CC1,-0.9%,-27.9%,-6.8%,-0.1%,11.2µM*,-3.3%
CCOC(=O)C1=C(C)NC(SCC(=O)OC)=C(C#N)C1c1ccc(C(=O)OC)cc1 (centres undefined),23.1µM*!,2.5%,33.1%,?,0.0%,-3.3%
O=C(c1ccccc1)N1CCC2(CC1)COc1ccccc1CN2,/,/,27.8%[176 µM],/,/,/
CCCOc1ccc(-c2nnc(-c3ccco3)o2)cc1,-26.1%,?,0.0%,-11.5%,4.47µM*,?
CCOc1ccc(CC(=NCCc2ccccc2)C2=C(O)CC(C)(C)CC2=O)cc1OCC,16.4µM*,5.9%,-0.4%,14.6µM*,29.6%,?
O=C(COc1ccc([N+](=O)[O-])cc1Cl)NCCc1ccccc1,?,-5.0%,-14.1%,-14.7%,?,7.6%
COC(=O)c1cc(F)ccc1NC(=O)N1CCc2[nH]cnc2C1c1ccc(Cl)cc1 (centres undefined),/,/,-8.0%,/,/,/
SMILES,TDP1 cell noCPT,VP16 counter,ALOX12 inh,TDP1 cell CPT,RORgamma inh,ELG1 DNA repair
COc1ccc(Cl)cc1NC(=S)NCCO,-11.5%,-5.9%,-20.8%,31.8%,4.1%,-2.6%
Cc1cccc(NC(=O)c2cc(C3CC3)nc3ccccc23)c1C,/,/,2.9%,/,/,/
O=[N+]([O-])c1ccc(Cl)c(/C=N/n2c(-c3ccncc3)n[nH]c2=S)c1,?,3.9%,?,18.4µM*,-6.0%,17.3%
CN1c2cc(C(=O)Nc3cccc(Cl)c3)ccc2C(=O)N2CCCCC21 (centres undefined),/,/,34.2%,/,/,/
Cc1cc2nnn(-c3nnc(-c4ccccc4)c4ccccc34)c2cc1C,?,-7.7%,0.0%,25.9µM*,-2.0%,19.9%
CN(C)c1ccc(/C=C/c2ccnc3ccc4ccccc4c23)cc1,0.126µM*,/,/,0.141µM*,/,/
C/C=C/C(=O)OCC(=O)Nc1ccc(OC)c(OC)c1,-8.0%,-13.9%,-10.8%,1.9%,-8.3%,-3.1%
Cc1c(Cl)cccc1-n1ncc(C(=O)Nc2ccc3c(c2)OCCO3)c1C1CCN(C(=O)OC(C)(C)C)CC1,?,/,-17.4%,?,/,/
O=C(NCc1ccc(OC(F)(F)F)cc1)c1cccc2c1C(=O)c1ccc(N3CCCCC3)cc1S2(=O)=O,-13.7%,/,-4.3%,-5.6%,/,14.4%
CN(CCC(=O)NC(=O)NCc1ccccc1)Cc1ccccc1,/,/,4.6%,/,/,/
O=C(NCc1ccc(Cl)cc1)C(=O)NCC(c1cccnc1)N1CCN(c2ccc(F)cc2)CC1 (centres undefined),8.2µM*,?,-8.1%,6.51µM*,?,11.6µM*
COC(=O)Cc1c(C)nc2nc(NCc3cc(F)cc(F)c3)[nH]n2c1=O,/,/,-0.4%,/,/,/
O=C(CSc1cccc[n+]1[O-])Nc1cc2c(cc1Cl)C(=O)c1ccccc1C2=O,?,-1.0%,?,20.6µM*,?,?
Cc1nn(-c2ccccc2)c(Oc2ccccc2F)c1CCC(=O)NCC1CC1,/,/,1.7%,/,/,/
C=CCOC(=O)/C(=C\c1ccccc1)NC(=O)c1ccc(C)cc1,?,-8.0%[10 µM],0.9%,-22.8%,11.5%,?
O=C(C(Sc1nncn1-c1ccccc1)c1ccccc1)N1CCOCC1 (centres undefined),/,/,19.0%,/,/,/
C=CCn1c(-c2ccc(S(=O)(=O)N3CCOCC3)cc2)csc1=Nc1ccccc1,6.51µM*,14.1µM*,-23.0%,6.51µM*,-7.5%,0.0%
COCC1CCN(C(=O)c2cc(COc3ccc4c(c3)CCCC4)on2)C1 (centres undefined),-26.2%,-11.9%,-5.2%,?,24.2%,5.8%
COc1ccc(NC(=O)CN(C)CC(=O)Nc2sc3c(c2C(N)=O)CCC3)cc1,?,/,-2.8%,20.6µM*,/,20.6µM*
COc1ccc2nc(-c3ccc(F)cc3)sc2c1,/,/,-5.0%,/,/,/
